# Sampled rows, rich in hits. Any-hit rate of the full collection: about 2.8%.
# SNCA viab count = counter-screen for SNCA expression inhibitors: cell viability; HEK-293-SNCA-luc viability, GF-AFC fluorescence, 24 h; Potency, µM (series often up to 57.1 µM), without a hit: top-dose activity change, negative = cytotoxicity, most hits filed as cytotoxic; actives 0.12% (n = 150,000); AID 1671193;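 also: potency is read from the fitted curve at half-maximal effect; 0% = DMSO-treated cells and -100% = medium-only wells without cells; nearly all actives have a fitted effect of over 30% in size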
#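 HEK-293-SNCA-luc cells (1500/well) plated 24 h, then exposed 24 h to a dilution series; GF-AFC added 30 min at 37C, fluorescence 405/540 nm; normalised to medium-only and DMSO wells, Hill fit.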
# IP6K1 inhibitor = blocks human inositol hexakisphosphate kinase 1 | AID 1645851 | Q92551 | IP6K1 kinase, ADP-Glo luminescence, 2 h; hits give low values | actives 0.81% (n = 140,000) | activity change, % (series mostly up to about 58 µM); in the data active = activity change below about -25%; also: % is scaled to controls: 0 for no effect and ±100 for the full control effect
#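 ADP-Glo luminescence measures ADP made by human IP6K1 during a 2 h RT reaction with ATP/IP6 (mix at 1.3 mM/130 uM); top library doses 57.5 and 19.1 uM final.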
# SNCA expr inh = reduces expression of the alpha-synuclein gene; actives 0.17% (n = 140,000); AID 1671194; Potency, µM (titrated, usually from 57.2 µM), for the others: at the top dose activity change, negative = inhibition, hits mostly inhibitors; HEK-293 SNCA-luciferase knock-in, luminescence, 24 h;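 also: potency is read from the fitted curve at half-maximal effect; plate controls were DMSO cells for no effect and cell-free wells for full effect; nearly all actives have a fitted effect of over 45% in size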
# KDM5B inh = KDM5B demethylase inhibition | Potency, µM (top dose mostly 57.7 µM), most hits filed as inhibitors | actives 2.6% (n = 220,000) | Q9UGL1 | KDM5B demethylase, FDH-coupled NADH fluorescence (FDH is formaldehyde dehydrogenase); also: potency is read from the fitted curve at half-maximal effect; 0% is about no effect; nearly all actives have a fitted effect of over 70% in size
# Target sequence (Q9UGL1 whole entry, looked up): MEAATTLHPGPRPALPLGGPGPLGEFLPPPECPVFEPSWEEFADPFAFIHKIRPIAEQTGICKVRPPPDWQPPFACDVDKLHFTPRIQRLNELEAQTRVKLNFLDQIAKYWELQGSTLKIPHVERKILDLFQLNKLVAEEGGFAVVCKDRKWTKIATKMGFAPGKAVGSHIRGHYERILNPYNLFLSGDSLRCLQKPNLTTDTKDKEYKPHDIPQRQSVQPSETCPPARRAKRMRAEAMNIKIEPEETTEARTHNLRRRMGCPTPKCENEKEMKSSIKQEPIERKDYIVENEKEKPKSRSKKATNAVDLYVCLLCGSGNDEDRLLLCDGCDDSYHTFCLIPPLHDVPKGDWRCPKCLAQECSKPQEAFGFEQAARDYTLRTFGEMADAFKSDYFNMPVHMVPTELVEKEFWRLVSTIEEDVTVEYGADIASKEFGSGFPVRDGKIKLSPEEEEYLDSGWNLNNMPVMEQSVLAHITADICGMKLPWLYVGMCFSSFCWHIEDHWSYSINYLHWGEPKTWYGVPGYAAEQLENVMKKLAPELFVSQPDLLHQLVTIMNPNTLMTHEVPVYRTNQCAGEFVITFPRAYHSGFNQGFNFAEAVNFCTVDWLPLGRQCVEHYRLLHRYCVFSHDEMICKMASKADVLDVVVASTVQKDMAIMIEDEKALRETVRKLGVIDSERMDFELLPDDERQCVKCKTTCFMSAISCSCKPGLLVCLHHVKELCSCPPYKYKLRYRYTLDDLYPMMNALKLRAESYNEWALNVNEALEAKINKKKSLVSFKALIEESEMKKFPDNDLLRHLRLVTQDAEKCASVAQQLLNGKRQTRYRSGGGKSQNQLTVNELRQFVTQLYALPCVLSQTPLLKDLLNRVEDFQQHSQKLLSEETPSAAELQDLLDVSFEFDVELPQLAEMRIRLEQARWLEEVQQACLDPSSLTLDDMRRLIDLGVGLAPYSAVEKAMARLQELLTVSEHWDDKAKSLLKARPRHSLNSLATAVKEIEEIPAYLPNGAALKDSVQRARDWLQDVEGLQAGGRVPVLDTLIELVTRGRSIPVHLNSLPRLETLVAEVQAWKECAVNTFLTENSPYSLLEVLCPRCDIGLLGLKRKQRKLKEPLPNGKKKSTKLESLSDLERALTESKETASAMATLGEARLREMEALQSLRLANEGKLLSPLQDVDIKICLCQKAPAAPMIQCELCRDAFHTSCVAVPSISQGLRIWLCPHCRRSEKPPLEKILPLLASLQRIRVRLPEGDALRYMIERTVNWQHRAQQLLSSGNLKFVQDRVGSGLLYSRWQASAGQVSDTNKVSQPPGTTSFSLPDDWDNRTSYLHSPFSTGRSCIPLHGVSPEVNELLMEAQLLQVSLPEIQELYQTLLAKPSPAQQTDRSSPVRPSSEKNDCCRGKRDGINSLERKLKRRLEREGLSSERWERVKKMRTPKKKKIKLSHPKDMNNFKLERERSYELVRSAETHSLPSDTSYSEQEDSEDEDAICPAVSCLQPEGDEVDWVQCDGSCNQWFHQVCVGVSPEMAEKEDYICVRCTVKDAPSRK
#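 Measured: NADH fluorescence change, 30 min, RT. System: KDM5BΔAP 200 nM final, H3K4me3 peptide, α-KG, Fe(II), ascorbate, NAD⁺ plus FDH, pH 7.5 HEPES. Compounds: titrated, 10 min pre-incubation with enzyme.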
# IP6K1 conf = human IP6K1 inhibition, confirmatory | Potency, µM (doses to about 49 µM), without a hit: top-dose activity change, negative = inhibition, hits mostly inhibitors | AID 1645852 | recombinant IP6K1 kinase, ADP-Glo luminescence, 2 h | actives 13% (n = 1,200) | shares compounds with IP6K1 inhibitor; also: potency is read from the fitted curve at half-maximal effect; % is scaled to controls: 0 for no effect and ±100 for the full control effect; nearly all actives have a fitted effect of over 65% in size
# The depositor's hits bear a star; i = inactive; u = inconclusive; x = no result given; [ ] = dose if it differs, or a comment. Unless noted, calls follow the shape of the dose curve; as a rule, active = well fitted curve in the direction sought with a large enough effect; inconclusive = small, poorly fitted or top-dose-only effect, or another doubt; inactive = no such curve, though single readings can be large; an effect the other way counts as inactive or inconclusive.
SMILES,SNCA viab count,IP6K1 inhibitor,SNCA expr inh,KDM5B inh,IP6K1 conf
FC(F)(F)c1ccccc1-c1nc(NCc2cccs2)c2ccccc2n1,-7%,x,-22%,x,-3%
Cc1cccc(OC(=O)c2snnc2C)c1C,-7%,-18,-8%,i,x
Cc1oc(-c2ccc(C(=O)NCc3ccc(N(C)C)cc3)cc2)nc1COc1ccccc1,-6%,-25*,15%,u,-10%
Cc1ccc(-c2cc(C(=O)OCC(=O)c3c(N)n(C)c(=O)n(C)c3=O)c3ccccc3n2)cc1,x,x,x,i,x
CNC(=O)c1ccc(NC(=O)c2nsc3ccccc23)cc1,-7%,-27*,-71%,i,u
CCn1c(SCc2ccccc2Cl)nnc1-c1ccccn1,x,x,x,i,x
Cc1ccc(-c2ccccc2CN2CCN(C(=O)Nc3ccc(Cl)cc3)CC2)cc1Cl,-15%[12.5 µM],-4,22%,x,x
CCCCCCCC(=O)[O-].CCCCCCCC(=O)[O-].[Zn+2],-24%[23.9 µM],-36*,-52%[25.6 µM],x,u
CCc1nc2c(c(-c3ccc(OC)cc3)n1)CN([S+](=O)([O-])c1cccs1)CC2,1%,2,6%,u,x
CN1Cc2ncnc(NCCc3ccc(F)cc3)c2CN(c2ccc(Cl)cc2)C1=O,-26%,-29*,u,i,-7%
COC(=O)[C@@H]1Cc2c([nH]c3ccccc23)[C@H]2C[C@H](N3CCCCC3)C[C@@H](c3ccccc3F)N21,-13%,0,u,i,x
COC(=O)c1cccc(NC2=NS(=O)(=O)c3ccccc32)c1,-15%,-40*,8%,i,u
O=C(NCc1cccc(C(F)(F)F)c1)c1ccc2nnc(Cc3ccco3)n2c1,-6%,-30*,-6%,x,u
CN(CC(=O)OCc1coc(-c2cccs2)n1)S(=O)(=O)c1ccc(F)cc1,x,x,x,i,x
O=C1c2cnc(-c3cc4ccccc4o3)nc2OCCN1CC1CC1,-4%[87.6 µM],-8,u,i,x
C[S+](=O)([O-])c1ccc(-c2nc(C(=O)NCc3cccnc3)n3ccccc23)cc1,7%,-5,20%,i,x
COc1ccc(C(=O)NCc2nnc3c(-c4nc(C5CC5)no4)cccn23)c(C)c1,-7%,12,u,i,x
CCN(CC)c1cc(CCC(=O)NCCc2ccccn2)ccn1,4%,-1,-1%,u,x
O=C(c1ccc(OC(F)(F)F)cc1)N1CCC(N2CC3CC(C2)[C@H]2CCCC(=O)N2C3)CC1 (stereo partly specified),5%,3,-14%,i,x
CN1CCN(c2oc(-c3ccc(S(=O)(=O)N4CCCCCC4)cc3)nc2C#N)CC1,x,x,x,i,x
OCc1c[nH]c2ccccc12,-13%,-28*,-30%,x,-13%[92.2 µM]
Cc1cc(C(=O)N[C@@H]2CN(S(C)(=O)=O)C[C@H]2CN(C)C)n[nH]1,-7%,21,4%,i,x
COCC1CN(C2CCC2)CC12CCN(C(=O)CCCc1ccccc1)CC2 (stereo unspecified),-7%,9,44%,x,x
CCn1c(CO)nnc1C1CC(NC(=O)c2cccc3c2OCCO3)C1 (stereo unspecified),-4%,-25*,2%,u,32%
COC(=O)C1CCN(C(=O)CC[C@H]2CNC(=O)[C@@H]3[C@@H](CCN3Cc3ccc(F)cc3)N2C)CC1,3%,3,5%,i,x
SMILES,SNCA viab count,IP6K1 inhibitor,SNCA expr inh,KDM5B inh,IP6K1 conf
CCCCCN1CCN(c2nc3c(c(=O)[nH]c(=O)n3C)n2Cc2ccccc2F)CC1,x,x,x,i,x
COc1ccc(NC(=O)c2cc(NC(=O)C(C)C)cc3nc(C)ccc23)cc1,7%,13,-12%,i,x
O=C(CC1(O)C(=O)N(CN2CCOCC2)c2ccccc21)c1ccc2c(c1)CCCC2 (stereo unspecified),x,x,x,i,x
CC(=O)NC(C)c1nc2ccccc2n1Cc1ccccc1Cl (stereo unspecified),2%,-26*,0%,i,13%
O=C(NCCc1ccc(F)cc1)C(=O)NCC(c1cccs1)S(=O)(=O)c1ccccc1 (stereo unspecified),-17%,-30*,22%,i,-3%
CCOC(=O)c1ncoc1-c1ccccc1C(=O)NCc1cccc(Cl)c1,x,x,x,i,x
S=C(NCCc1ccccc1)NCc1ccccc1Br,x,x,x,i,x
O=C(Nc1cccc(OC(F)(F)F)c1)c1cc(-c2ccc[nH]2)n[nH]1,-5%,6,-24%,i,u
COc1cccc(-c2cnc3[nH]cc(CC(=O)NCc4cccnc4)c3c2)c1,0%[87.6 µM],-27*,4%[87.6 µM],u,u
CCCCCCCCOc1ccccc1C(=O)Nc1ccc(C(=O)OCC[N+](C)(CC)CC)cc1,u,-37*,9%[25.6 µM],x,u
COc1cccc(-c2cc3c(=O)n(CCNC(=O)c4ccccc4F)ccn3n2)c1,-2%,-7,39%,u,x
COc1cccc(NC(=O)CSCc2cc(=O)c3ccc(C)c(C)c3[nH]2)c1,6%,-37*,14%,i,u
COCCOCC(=O)N1CCC(N2C(=O)C3(CCCCC3)C2c2ccccc2)CC1 (stereo unspecified),3%[12.5 µM],7,u,i,x
Cc1ccc(-c2csc(Nc3ccccc3C)n2)cc1,x,x,x,i,x
Cc1cc(-c2nc3ncccc3[nH]2)c(C)[nH]1,-3%[87.6 µM],8,151%[87.6 µM],u,x
O=C(c1cc(Cl)ccc1F)N1CCN(C(=O)c2nnn3c2COC(c2ccccc2)C3)CC1 (stereo unspecified),-10%,-32*,3%,i,-9%
Cc1nc2cc(-c3cccc(F)c3)nn2c(C)c1CCC(=O)NCCc1ccccc1,-1%,-8,13%,u,x
O=C(NCc1ccc(F)cc1)c1nc(-c2cc(Cl)cc(Cl)c2)c2ccccn12,-1%,35,-18%,i,x
COc1ccccc1CNC(=O)c1cc2cccc3c2n1CC(C)S3 (stereo unspecified),-15%,-33*,u,u,-17%
CCOc1ccc2c(n1)CCN(C(=O)Cc1c[nH]c3ccccc13)C2,6%[12.5 µM],-26*,1%,i,-26%
Cc1nc(SC(C)c2cccc(Cl)c2)sc1CC(N)=O (stereo unspecified),x,x,x,i,x
Oc1ccc(NCc2ccc(OCc3ccccc3Cl)cc2)cc1,u,-28*,-1%,u,u
C#C[C@]1(O)CC[C@H]2[C@@H]3CCc4cc(OC)ccc4[C@H]3CC[C@@]21C,-20%[23.9 µM],-27*,31%[25.6 µM],x,u
COc1ccc(-c2ccc(C(=O)N(C)c3ccccc3)cc2)nn1,x,-17,x,x,u
COC(=O)c1c(NC(=O)COc2ccc(OC)cc2)sc2c1CCC(C)C2 (stereo unspecified),u,-38*,u,u,-12%
SMILES,SNCA viab count,IP6K1 inhibitor,SNCA expr inh,KDM5B inh,IP6K1 conf
CC(C)c1ccc(C(=O)COC(=O)c2ccc(S(=O)(=O)NCc3ccco3)cc2)cc1,x,x,x,i,x
Cn1c(SCC(=O)NC2CCCCC2)nnc1-c1cccnc1,x,x,x,i,x
COc1cc(OC)c(NC(=O)NC(C(=O)N2CCc3ccccc32)c2ccccc2)cc1Cl (stereo unspecified),x,x,x,i,x
Cc1noc(-c2ccc(N3CCC(C)CC3)c([N+](=O)[O-])c2)n1,-7%,-36*,90%,i,u
Cc1cc(C(=O)N2CCC(c3noc(-c4cnccn4)n3)C2)nn1C (stereo unspecified),-2%,9,-9%,i,x
CCNC(=O)N1CCCC1c1noc(CCC(=O)NC(CC)CC)n1 (stereo unspecified),7%,11,-11%,i,x

# Compound activity from PubChem BioAssay.
